Our source for the sensor-assay potency score (higher = more potent) values is the OligoGym collection.
Also: reference of the scale not given here.

One assay addresses IREB2. The assay is described as follows: pooled miR-30 sensor sort-seq; sequence = guide strand. The settings on record: shRNA.
Turning to TGTCACAGCAACTCTATCCTGA, the sensor-assay potency score (higher = more potent) worked out at 0.64.

On to TAAAGTAAGAGAAACTGGCAGA, for which the sensor-assay potency score (higher = more potent) was -0.195.

In turn, TAGTATAACATGTTCTTCCTCT registered a sensor-assay potency score (higher = more potent) of 0.5.

Sequence TTATGTGTGAATCTGTGCCGAC returned a sensor-assay potency score (higher = more potent) of -0.0474.

TTCATCATCATTTACATCCATG: the sensor-assay potency score (higher = more potent) is -0.574.

Another assay has as its target IRF2. Described as above. Particulars: shRNA.
Sequence TTTCTTTATGCTTTTATCCTTG displayed a sensor-assay potency score (higher = more potent) of -0.739.

Consider TATCAGTCGTTTCGCTTTCTGC, for which the sensor-assay potency score (higher = more potent) is -0.797.

For TTTCCTTTCTTAGAAGGCCGTT, the sensor-assay potency score (higher = more potent) was -0.36.

Sequence TTCTGCATAGGAAGACACGGGG gave a sensor-assay potency score (higher = more potent) of -0.312.

Turning to TTCAATATTCCTCTTCCGCCAG, the sensor-assay potency score (higher = more potent) was -0.844.

Regarding TCTTGATTCTCAATGTTGCTGT, the sensor-assay potency score (higher = more potent) was 0.147.

Regarding TACAACTTGGCAAATGTCTGGC, the sensor-assay potency score (higher = more potent) was 0.449.

Regarding TTGCTCTCCTCTTTGATGGTGA, the sensor-assay potency score (higher = more potent) was -0.593.

The sequence TTTGCCTTCAATATTCCTCTTC showed a sensor-assay potency score (higher = more potent) of 0.432.

The sequence AATCTCTTGATTCTCAATGTTG registered a sensor-assay potency score (higher = more potent) of -1.2.

For TTTCTGCATAGGAAGACACGGG, the sensor-assay potency score (higher = more potent) was -0.335.

The next assay deals with IRX2. The description is as above. Particulars: shRNA.
Consider TTGTCCTTGCACTCCGAGCCCG, for which the sensor-assay potency score (higher = more potent) is -1.01.

The sequence TAGTTTGTGTAGTTGCCGTAGA registered a sensor-assay potency score (higher = more potent) of 0.0957.

Consider ATCTTCGCTTTTGTTTCTCGGG, for which the sensor-assay potency score (higher = more potent) was -1.09.

Consider TTCGCTTTTGTTTCTCGGGGCC, for which the sensor-assay potency score (higher = more potent) is -0.0873.

As to TCCTCGTCCTCATCTTCGCTTT, the sensor-assay potency score (higher = more potent) was -1.22.

Consider TCTTCGCTTTTGTTTCTCGGGG, for which the sensor-assay potency score (higher = more potent) is -0.791.

TTCTTGGGCTCGTAGCCGCCGC: the sensor-assay potency score (higher = more potent) is -1.6.

As for TACTTGTCCTTGCACTCCGAGC, the sensor-assay potency score (higher = more potent) was -1.54.

For the sequence TGTCCTTGCACTCCGAGCCCGA, the sensor-assay potency score (higher = more potent) was -0.973.

ATGGCTAGCATGATCTTCTCGC displayed a sensor-assay potency score (higher = more potent) of -0.31.

As for TTGTCGGGACTCTCGTCCTTGC, the sensor-assay potency score (higher = more potent) is -0.88.

TCTTTCTTGGGCTCGTAGCCGC yielded a sensor-assay potency score (higher = more potent) of -1.

In a further assay the target is ISLR2. The description is as above. The settings on record: shRNA.
The sequence TAGCGCACCGAGTGCGTCCCGG gave a sensor-assay potency score (higher = more potent) of -1.05.

Sequence TGAGCGTACTTGTCCACGCAGG had a sensor-assay potency score (higher = more potent) of -1.13.

Regarding TTGTCAGGGACTACACGCCGGG, the sensor-assay potency score (higher = more potent) was -0.648.

With TTGAGCTCTGCGCTCTGGTTGA, the sensor-assay potency score (higher = more potent) is -0.693.

As to TTGAAAACAACGAAAACAGGAA, the sensor-assay potency score (higher = more potent) is -0.395.

Sequence TTTGGAACTAAAAACTAGGGGT yielded a sensor-assay potency score (higher = more potent) of 0.382.

In turn, TTGACGCCTTCCTCTACGCGGG registered a sensor-assay potency score (higher = more potent) of -1.19.

In the case of TTTGTAAGCGCAGTCCGCGAAC, the sensor-assay potency score (higher = more potent) was -1.25.

TTGCGCAGGTCGCTCCACGGAA returned a sensor-assay potency score (higher = more potent) of -1.26.

TTTCCAAAGTCTTCGCTCGTTT had a sensor-assay potency score (higher = more potent) of -0.577.
